Reference: the supplement of paper PMC11732987, “Enantioselective OTUD7B fragment discovery through chemoproteomics screening and high-throughput optimisation” (Communications Chemistry, 2025)

Key:
Experiment in all cases: log2 ratio of Biotin-Ahx-Ub-VS probe labelling (fragment/DMSO); higher = less target engagement (more negative = stronger competition), active = hit call of the paper (q ≤ 0.05, log2 ratio ≤ -1)
Conditions in all cases: compound concentration: 200 uM; treatment time: 3 h
USP42 = biological target: T1, USP42 (UniProt Q9H9J4)
T1 sequence (whole entry): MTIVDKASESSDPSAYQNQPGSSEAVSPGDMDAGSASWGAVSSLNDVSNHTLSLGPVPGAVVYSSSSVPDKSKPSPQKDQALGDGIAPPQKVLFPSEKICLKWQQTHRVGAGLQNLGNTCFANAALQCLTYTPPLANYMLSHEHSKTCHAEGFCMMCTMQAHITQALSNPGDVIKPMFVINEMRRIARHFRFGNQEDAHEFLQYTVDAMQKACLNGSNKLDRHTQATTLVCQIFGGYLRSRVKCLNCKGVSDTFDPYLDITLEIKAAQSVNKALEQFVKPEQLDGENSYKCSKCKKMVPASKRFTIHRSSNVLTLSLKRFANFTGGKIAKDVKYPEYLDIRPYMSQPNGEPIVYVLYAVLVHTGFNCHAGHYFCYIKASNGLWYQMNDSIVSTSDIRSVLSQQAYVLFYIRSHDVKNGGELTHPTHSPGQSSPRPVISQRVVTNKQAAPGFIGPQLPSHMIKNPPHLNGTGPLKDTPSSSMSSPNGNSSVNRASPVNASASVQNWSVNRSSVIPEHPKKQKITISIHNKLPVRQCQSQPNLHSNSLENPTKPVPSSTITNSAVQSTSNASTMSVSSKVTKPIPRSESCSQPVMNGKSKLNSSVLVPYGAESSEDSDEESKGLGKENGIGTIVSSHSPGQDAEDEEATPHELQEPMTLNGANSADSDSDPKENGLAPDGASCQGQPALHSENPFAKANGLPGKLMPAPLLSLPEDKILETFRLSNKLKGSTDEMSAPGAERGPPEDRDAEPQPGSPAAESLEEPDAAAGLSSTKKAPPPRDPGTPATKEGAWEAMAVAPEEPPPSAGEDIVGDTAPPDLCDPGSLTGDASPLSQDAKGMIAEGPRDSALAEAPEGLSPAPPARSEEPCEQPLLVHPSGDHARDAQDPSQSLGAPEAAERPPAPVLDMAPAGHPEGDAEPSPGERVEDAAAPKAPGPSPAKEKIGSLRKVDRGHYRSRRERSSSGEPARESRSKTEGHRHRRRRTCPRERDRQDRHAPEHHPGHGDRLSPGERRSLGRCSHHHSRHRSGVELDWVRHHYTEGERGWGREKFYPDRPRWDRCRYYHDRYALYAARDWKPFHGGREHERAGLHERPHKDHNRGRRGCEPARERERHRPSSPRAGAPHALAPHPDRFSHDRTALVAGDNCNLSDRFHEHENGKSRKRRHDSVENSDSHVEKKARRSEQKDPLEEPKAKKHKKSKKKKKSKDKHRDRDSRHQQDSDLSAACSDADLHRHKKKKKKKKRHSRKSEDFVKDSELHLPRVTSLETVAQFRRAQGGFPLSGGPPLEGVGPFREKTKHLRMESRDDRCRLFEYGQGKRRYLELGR
In short: (§1)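 The table lists average log2 ratios of fragment over vehicle, from an unpaired t-test on global-median-normalised Spectronaut label-free quantities. Proteins with ≥2 unique peptides were used. Samples were HEK293T lysate (495 µg) treated in triplicate with fragment at 200 µM or vehicle for 3 h, then with Biotin-Ahx-Ub-VS (0.5 µM final) for 1 h, with labelled DUBs NeutrAvidin-enriched and run by diaPASEF LC-MS/MS.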

USP46 = USP46 (UniProt P62068)
Chain of USP46 (P62068 whole entry): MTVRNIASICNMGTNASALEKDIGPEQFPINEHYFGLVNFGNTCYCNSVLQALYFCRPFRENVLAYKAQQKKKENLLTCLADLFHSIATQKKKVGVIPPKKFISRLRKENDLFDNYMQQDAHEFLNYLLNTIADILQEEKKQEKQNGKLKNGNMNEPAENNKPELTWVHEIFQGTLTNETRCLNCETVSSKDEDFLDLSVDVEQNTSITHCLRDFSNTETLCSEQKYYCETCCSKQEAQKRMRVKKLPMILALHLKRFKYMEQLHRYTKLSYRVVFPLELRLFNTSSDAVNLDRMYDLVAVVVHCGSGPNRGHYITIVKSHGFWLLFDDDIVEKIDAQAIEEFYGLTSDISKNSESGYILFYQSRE
In short: as §1

USP47 = biological target: T2, USP47 (UniProt Q96K76)
T2 sequence (whole entry): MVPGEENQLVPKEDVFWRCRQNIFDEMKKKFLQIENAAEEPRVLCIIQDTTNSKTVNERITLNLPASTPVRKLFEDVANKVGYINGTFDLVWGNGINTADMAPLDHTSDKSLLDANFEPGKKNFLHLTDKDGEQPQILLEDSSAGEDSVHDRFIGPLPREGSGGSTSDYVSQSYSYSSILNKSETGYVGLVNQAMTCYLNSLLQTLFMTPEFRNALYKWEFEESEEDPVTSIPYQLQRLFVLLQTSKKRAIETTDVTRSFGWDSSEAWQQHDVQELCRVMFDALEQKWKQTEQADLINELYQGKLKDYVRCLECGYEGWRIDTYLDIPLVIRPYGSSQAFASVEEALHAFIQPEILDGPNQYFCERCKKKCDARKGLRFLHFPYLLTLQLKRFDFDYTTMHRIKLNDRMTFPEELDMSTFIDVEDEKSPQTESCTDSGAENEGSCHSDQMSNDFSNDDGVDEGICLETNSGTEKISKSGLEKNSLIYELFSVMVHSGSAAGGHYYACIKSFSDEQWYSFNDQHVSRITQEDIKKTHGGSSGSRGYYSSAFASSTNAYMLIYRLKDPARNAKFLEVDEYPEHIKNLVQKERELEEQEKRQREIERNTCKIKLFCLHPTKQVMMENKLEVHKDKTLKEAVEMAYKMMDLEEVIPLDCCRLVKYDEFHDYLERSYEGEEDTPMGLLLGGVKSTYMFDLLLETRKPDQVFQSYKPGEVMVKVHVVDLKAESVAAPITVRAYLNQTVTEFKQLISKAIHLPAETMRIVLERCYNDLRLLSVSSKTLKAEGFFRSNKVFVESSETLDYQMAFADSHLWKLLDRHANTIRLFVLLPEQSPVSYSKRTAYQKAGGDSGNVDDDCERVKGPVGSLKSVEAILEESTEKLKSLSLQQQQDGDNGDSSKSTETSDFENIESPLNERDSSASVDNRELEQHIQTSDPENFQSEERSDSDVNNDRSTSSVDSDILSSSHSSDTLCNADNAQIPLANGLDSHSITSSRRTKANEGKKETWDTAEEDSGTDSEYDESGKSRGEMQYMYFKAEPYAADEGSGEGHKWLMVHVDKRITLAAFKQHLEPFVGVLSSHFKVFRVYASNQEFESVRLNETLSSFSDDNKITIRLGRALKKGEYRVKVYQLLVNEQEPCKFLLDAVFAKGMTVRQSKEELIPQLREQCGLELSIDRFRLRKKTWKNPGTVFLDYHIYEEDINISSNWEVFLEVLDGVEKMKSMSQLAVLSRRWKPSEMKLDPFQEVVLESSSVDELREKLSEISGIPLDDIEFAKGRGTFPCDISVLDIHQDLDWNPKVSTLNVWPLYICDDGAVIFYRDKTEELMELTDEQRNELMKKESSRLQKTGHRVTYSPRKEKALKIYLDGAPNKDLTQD
In short: as §1

USP48 = biological target: T3, USP48 (UniProt Q86UV5)
T3 sequence (whole entry): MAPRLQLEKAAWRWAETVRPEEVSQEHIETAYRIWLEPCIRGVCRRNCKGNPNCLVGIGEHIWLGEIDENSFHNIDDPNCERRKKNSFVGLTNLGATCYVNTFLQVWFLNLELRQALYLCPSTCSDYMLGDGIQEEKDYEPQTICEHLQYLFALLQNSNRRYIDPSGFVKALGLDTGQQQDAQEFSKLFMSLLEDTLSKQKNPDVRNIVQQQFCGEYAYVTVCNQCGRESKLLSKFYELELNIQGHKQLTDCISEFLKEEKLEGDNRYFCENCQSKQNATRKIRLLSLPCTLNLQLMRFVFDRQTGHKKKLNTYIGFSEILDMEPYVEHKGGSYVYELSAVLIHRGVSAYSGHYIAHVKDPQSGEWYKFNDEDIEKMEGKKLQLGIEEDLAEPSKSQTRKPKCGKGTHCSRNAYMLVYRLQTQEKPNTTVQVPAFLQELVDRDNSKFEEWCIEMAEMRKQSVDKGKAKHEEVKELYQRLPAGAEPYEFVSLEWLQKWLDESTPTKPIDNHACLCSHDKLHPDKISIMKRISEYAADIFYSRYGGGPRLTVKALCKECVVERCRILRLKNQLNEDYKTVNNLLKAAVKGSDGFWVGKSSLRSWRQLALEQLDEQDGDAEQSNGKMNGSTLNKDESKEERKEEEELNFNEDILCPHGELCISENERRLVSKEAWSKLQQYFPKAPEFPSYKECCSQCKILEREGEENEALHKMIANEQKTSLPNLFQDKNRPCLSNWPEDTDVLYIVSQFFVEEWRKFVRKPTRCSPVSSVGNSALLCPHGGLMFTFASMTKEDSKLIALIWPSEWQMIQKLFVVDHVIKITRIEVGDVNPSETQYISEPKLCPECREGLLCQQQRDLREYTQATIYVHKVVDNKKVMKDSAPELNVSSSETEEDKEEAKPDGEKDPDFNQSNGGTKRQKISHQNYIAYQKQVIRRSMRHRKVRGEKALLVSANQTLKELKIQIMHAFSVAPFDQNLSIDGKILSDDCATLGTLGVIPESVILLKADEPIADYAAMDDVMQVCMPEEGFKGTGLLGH
In short: as §1

USP5 = biological target: T4, USP5 (UniProt P45974)
T4 sequence (whole entry): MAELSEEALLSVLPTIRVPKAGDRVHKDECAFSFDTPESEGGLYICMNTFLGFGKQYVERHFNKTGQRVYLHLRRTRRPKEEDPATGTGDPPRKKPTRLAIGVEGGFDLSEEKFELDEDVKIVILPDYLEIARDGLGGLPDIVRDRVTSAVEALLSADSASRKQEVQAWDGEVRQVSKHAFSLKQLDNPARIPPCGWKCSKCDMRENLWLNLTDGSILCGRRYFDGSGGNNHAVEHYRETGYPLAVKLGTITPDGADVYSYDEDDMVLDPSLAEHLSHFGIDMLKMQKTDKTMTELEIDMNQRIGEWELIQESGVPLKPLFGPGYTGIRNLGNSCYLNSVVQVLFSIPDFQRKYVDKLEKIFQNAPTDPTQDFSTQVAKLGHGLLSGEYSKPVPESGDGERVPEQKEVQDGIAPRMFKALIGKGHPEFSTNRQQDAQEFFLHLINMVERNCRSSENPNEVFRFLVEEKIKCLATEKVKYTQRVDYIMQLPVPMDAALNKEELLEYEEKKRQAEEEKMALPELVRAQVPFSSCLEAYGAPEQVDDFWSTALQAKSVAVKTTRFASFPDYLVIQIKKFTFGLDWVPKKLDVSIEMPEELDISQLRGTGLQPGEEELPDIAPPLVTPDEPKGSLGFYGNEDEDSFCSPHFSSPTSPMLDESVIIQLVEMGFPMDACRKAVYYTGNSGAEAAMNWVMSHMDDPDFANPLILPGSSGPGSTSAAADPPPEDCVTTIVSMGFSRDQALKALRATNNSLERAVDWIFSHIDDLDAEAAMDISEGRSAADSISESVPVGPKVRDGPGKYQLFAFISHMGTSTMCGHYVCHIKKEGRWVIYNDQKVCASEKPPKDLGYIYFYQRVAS
In short: as §1

USP54 = USP54 (UniProt Q70EL1)
Chain of USP54 (Q70EL1 whole entry): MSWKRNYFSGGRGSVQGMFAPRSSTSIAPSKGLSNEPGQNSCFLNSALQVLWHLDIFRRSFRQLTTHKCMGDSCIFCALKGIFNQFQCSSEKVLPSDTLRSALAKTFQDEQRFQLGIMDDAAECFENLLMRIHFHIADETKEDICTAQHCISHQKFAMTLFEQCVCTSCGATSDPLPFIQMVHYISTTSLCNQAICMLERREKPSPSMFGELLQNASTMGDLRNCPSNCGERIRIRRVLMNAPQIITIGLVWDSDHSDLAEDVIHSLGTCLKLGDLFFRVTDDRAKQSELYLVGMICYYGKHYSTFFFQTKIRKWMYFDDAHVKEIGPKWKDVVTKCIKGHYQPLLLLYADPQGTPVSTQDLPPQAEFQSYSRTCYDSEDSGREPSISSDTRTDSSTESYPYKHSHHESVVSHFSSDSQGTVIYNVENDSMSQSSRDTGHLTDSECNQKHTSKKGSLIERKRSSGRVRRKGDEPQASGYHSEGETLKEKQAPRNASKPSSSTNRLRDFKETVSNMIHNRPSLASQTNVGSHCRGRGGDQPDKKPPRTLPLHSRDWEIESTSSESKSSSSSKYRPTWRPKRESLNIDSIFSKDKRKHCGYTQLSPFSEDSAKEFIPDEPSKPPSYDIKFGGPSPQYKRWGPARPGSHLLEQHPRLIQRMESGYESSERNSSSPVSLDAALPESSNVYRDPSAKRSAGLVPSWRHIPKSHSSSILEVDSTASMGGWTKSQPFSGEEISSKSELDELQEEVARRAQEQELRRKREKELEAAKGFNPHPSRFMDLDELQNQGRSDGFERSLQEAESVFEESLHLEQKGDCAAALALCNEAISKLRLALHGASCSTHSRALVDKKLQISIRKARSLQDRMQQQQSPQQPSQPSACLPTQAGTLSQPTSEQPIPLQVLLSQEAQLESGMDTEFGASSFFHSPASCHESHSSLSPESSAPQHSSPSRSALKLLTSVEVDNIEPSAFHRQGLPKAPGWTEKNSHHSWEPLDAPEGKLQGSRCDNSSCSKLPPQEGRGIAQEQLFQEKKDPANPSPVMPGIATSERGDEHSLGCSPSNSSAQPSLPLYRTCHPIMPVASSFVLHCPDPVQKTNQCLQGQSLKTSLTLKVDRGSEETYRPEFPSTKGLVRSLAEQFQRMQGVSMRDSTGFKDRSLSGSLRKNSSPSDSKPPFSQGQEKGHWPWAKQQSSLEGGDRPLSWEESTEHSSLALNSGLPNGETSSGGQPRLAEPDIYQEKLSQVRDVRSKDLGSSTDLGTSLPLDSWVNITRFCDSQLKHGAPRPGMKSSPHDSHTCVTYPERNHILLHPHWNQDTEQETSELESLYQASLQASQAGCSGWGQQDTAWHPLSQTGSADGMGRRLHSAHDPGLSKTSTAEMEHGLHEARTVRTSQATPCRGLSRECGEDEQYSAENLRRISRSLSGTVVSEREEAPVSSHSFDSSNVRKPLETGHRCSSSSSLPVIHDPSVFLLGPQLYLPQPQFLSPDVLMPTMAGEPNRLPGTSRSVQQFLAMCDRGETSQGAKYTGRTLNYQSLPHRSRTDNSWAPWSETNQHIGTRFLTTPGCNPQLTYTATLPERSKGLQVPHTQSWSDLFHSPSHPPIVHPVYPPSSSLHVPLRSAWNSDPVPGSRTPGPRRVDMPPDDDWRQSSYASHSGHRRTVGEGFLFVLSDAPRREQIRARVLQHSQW
In short: as §1

USP7 = USP7 (UniProt Q93009)
In short: as §1

USP8 = biological target: T5, USP8 (UniProt P40818)
T5 sequence (whole entry): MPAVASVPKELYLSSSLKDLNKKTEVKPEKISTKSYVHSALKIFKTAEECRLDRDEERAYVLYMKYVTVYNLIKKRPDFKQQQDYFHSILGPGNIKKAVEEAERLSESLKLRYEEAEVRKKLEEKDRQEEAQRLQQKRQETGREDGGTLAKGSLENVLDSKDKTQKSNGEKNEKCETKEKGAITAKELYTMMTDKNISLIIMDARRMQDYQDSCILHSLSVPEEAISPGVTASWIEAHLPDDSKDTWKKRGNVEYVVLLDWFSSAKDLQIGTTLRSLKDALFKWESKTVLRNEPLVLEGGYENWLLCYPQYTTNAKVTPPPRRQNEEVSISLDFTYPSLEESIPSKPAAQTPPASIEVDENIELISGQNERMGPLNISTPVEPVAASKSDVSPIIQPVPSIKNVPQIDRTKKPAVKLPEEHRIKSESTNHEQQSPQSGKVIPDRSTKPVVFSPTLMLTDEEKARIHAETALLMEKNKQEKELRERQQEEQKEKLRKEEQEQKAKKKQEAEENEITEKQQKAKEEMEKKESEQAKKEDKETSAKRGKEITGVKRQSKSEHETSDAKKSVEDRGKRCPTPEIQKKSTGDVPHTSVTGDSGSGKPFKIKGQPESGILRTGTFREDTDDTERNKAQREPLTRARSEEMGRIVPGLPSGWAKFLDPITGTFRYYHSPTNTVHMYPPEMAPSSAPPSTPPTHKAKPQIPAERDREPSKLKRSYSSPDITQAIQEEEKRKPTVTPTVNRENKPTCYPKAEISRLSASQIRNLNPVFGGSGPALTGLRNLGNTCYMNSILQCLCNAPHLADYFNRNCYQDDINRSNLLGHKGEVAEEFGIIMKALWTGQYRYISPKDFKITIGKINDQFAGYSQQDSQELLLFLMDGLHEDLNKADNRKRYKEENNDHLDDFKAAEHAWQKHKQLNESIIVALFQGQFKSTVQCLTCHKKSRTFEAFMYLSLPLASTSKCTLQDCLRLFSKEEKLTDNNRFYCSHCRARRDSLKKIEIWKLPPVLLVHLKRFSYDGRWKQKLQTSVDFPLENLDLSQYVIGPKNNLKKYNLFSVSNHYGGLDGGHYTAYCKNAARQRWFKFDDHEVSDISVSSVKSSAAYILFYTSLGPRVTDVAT
In short: as §1

USP9X = USP9X (UniProt Q93008)
Chain of USP9X (Q93008 whole entry): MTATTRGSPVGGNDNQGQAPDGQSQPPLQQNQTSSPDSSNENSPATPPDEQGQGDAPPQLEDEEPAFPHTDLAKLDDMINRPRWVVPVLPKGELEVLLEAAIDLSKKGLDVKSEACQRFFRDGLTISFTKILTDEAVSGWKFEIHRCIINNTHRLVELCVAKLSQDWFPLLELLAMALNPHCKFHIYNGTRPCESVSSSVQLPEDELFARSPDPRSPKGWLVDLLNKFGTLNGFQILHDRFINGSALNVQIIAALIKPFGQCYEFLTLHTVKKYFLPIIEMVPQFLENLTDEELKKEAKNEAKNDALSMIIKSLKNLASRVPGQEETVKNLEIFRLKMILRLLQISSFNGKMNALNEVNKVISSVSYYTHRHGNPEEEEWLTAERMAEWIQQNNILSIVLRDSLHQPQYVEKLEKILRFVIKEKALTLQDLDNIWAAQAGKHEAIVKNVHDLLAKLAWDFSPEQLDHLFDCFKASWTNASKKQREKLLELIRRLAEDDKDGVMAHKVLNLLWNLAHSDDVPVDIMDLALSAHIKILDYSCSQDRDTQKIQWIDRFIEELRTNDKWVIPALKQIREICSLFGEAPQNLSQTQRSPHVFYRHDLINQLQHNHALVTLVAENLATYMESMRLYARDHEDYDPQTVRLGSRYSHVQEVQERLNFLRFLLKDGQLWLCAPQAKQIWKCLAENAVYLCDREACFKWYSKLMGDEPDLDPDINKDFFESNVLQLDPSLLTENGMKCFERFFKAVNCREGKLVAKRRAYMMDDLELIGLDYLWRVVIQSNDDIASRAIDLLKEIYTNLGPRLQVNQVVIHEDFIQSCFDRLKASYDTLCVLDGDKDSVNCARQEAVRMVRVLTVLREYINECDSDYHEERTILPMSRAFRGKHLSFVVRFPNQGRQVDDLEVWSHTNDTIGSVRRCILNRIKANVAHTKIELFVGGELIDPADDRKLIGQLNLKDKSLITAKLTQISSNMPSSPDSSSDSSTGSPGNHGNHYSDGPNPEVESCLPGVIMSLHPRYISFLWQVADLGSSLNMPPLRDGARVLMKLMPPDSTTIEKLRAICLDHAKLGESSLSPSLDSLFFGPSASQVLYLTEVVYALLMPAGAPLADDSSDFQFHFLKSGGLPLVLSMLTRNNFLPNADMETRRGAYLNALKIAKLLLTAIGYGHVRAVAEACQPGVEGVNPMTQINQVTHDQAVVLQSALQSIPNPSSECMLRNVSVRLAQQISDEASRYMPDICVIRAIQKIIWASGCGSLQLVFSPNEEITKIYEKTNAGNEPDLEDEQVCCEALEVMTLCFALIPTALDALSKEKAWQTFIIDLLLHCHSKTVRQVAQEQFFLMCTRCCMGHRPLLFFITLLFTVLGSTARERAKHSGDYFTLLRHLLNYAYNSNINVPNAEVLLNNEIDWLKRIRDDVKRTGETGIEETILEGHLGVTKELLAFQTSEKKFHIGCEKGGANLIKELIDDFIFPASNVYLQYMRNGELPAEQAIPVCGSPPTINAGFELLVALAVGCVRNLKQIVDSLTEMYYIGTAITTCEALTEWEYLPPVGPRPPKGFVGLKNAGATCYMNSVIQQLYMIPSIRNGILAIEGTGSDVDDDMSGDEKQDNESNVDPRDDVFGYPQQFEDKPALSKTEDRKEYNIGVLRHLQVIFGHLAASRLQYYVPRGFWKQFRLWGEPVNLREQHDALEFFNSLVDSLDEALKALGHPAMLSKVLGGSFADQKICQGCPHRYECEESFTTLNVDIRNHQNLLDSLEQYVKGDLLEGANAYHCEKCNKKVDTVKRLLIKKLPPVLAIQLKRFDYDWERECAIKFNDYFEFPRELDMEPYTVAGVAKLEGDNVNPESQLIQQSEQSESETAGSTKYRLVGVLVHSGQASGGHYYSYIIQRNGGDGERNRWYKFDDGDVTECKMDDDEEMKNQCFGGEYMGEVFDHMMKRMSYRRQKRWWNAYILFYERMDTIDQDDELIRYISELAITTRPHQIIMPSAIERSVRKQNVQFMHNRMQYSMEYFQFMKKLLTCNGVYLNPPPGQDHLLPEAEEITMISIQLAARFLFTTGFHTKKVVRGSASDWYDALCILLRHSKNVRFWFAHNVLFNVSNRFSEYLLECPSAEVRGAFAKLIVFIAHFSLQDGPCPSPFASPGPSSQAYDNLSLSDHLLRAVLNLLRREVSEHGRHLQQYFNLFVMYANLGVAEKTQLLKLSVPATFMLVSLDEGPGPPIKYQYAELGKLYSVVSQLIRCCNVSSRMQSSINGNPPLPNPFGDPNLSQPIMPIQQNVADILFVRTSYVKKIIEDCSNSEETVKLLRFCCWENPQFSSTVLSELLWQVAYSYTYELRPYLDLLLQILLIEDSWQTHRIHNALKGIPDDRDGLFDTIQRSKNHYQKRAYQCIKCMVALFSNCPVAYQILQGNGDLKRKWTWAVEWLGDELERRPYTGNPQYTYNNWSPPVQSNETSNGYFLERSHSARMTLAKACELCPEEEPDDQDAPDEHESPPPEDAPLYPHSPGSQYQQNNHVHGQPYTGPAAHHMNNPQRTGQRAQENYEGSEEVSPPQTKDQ
In short: as §1

UniProt O00487 = biological target: UniProt O00487
Chain of UniProt O00487 (O00487 whole entry): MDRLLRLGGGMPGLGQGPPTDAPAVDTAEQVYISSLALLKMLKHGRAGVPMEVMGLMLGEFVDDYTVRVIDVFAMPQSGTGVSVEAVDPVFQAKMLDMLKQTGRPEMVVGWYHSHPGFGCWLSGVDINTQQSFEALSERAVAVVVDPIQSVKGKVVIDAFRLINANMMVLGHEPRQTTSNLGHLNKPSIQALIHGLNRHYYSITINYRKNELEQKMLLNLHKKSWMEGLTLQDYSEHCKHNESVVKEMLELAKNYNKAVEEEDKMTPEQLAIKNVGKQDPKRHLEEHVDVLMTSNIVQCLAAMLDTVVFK
In short: as §1

Measured: log2 ratio of Biotin-Ahx-Ub-VS probe labelling

O=C(CCl)Nc1nc(-c2cccs2)cs1
inactive: USP42 0.598 | USP46 -0.255 | USP47 -0.799 | USP48 -0.537 | USP5 0.0914 | USP54 0.00682 | USP7 -0.679 | USP8 0.0395 | USP9X -0.505 | UniProt O00487 -0.17

Cl.O=C(CN1CCN(C(=O)CCl)CC1)Nc1ccc(F)cc1
inactive: USP42 0.733 | USP46 0.0462 | USP47 -0.158 | USP48 -0.321 | USP5 0.365 | USP54 0.194 | USP7 -0.291 | USP8 0.234 | USP9X 0.0748 | UniProt O00487 -0.0621

O=C(CCl)Nc1ccccc1C(F)(F)F
inactive: USP42 0.398 | USP46 0.0498 | USP47 -0.374 | USP48 -0.257 | USP5 -0.323 | USP54 0.637 | USP7 -0.404 | USP8 -0.029 | USP9X -0.0415 | UniProt O00487 -0.162
